From PubChem BioAssay (NCI) come the findings set out here.

This is part of a sample that, as a whole, favours compounds with a hit. Of some 83,000 tested, about 20% had one in any assay.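 A percent growth of 40 corresponds to 60% growth inhibition; 0 means no net growth; -100 means all cells died. Active threshold: below 10.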 The source made the active and inactive calls.

The experiment concerns HCC-2998 colon. Nature of the experiment: NCI-60 one-dose screen, 48 h (100 = growth as untreated, 0 = no growth, -100 = all killed). The conditions noted are these: 10 µM unless noted.
In the case of `CCOC(=O)C(C#N)C1CCCCC1` (configuration not stated), the growth is 102% (inactive). For `Cc1nc2nc(N)nc(N)c2nc1C` the value was 99% (inactive); for `Cc1cc2cc3cc(C)c(N(C)C)cc3[n+](C)c2cc1N(C)C`, 25.6% (inactive). Under `O=[N+]([O-])c1cccc(-c2nc3sccn3c2-c2ccnc(NCCCNS(=O)(=O)c3cccc(F)c3)n2)c1` stands 65.6% (inactive); under `Cc1ccc(Nc2nc(N)nc(Nc3ccc4ccccc4c3)n2)cc1`, 77.5% (inactive); under `COc1ccc(C(=O)COc2ccc(/C=C3\Oc4ccc(Cl)cc4C3=O)cc2)cc1`, 111% (inactive). Under `O=C(/C=C/c1ccc(B(O)O)cc1)/C=C/c1ccc(B(O)O)cc1` stands -77.1% (active). With `CNC(=O)c1cc(Oc2ccc3nc(NC(=O)Nc4ccc(CN5CCOCC5)c(C(F)(F)F)c4)sc3c2)ccn1`, the growth was 32.3% (inactive). For the compound `C=C1C(=O)O[C@H]2[C@H]1CC/C(Cn1cc(Cn3ccc4cc(Cl)ccc43)nn1)=C\CC[C@@]1(C)O[C@@H]21`, the growth was 39.1% (inactive). In the case of `Nc1ccc(N2CCOCC2)cc1`, the growth was 96.9% (inactive). For `CCCCCCCCCc1cc(CN2CCCCC2)c(O)c(CN2CCCCC2)c1` the value was 68.2% (inactive); for `COc1ccc2nc3cc(Cl)ccc3c(N3CCN(c4nccc(Nc5ccccc5)n4)CC3)c2c1`, 87.6% (inactive). With `COc1ccc(-c2nn(-c3ccccc3)cc2/C=C/C(=O)OCc2cn(-c3ccc(F)c(Cl)c3)nn2)cc1`, the growth was 98.7% (inactive). Under `COc1ccc(C2CC(=O)Nc3c2c(C)nn3-c2nc3ccccc3[nH]2)cc1` (configuration not stated) stands 112% (inactive).

In the case of `COc1cc(NC(N)=NCC(C)(C)COc2ccc(C(F)(F)F)cc2)cnc1C#N`, the growth was 18.9% (inactive). With `CSc1nc(NCCO)c(C#N)c(-c2cccc(N)c2)n1`, the growth is 109% (inactive). Turning to `COc1cccc(/C=C2/C(=O)N(Cc3ccco3)SC2=S)c1OC`, the growth was 108% (inactive). As to `COc1ccc2nc3cc(Cl)ccc3c(N3CCN(c4nccc(Nc5ccc(Cl)cc5)n4)CC3)c2c1`, the growth was 92.3% (inactive). Under `NCc1cn2cc(Cl)sc2n1` stands 102% (inactive); under `COc1ccc(/C=C/C(=O)c2ccc(NC(=O)c3cc4cc5ccccc5nc4s3)cc2)cc1OC`, 104% (inactive).

As for `CC(=O)N1CC(Nc2ccc(OC(F)(F)F)cc2)=CC1=O`, the growth is 60.2% (inactive). Under `COc1ccc(/C=N\NC(=O)CN2CCN(c3cc4c(cc3F)c(=O)c(C(=O)N/N=C/c3ccc(OC)cc3)cn4C3CC3)CC2)cc1` stands 102% (inactive). On to `CN(C)c1ccc(/C=C\C2=[N+](C)c3ccccc3C2(C)C)cc1`, for which the growth is 23.4% (inactive). For `COc1nc2c(cc1S(=O)(=O)c1ccccc1)CCc1c-2cnn1-c1ccc(Cl)cc1`, the growth was 92.9% (inactive). For `CC1=C(NCCN2CCCC2)C(=O)c2c(OCc3ccc(F)c(Cl)c3)cccc2C1=O` the value was 80.7% (inactive); for `CN1CCN(Cc2ccc(NC(=O)c3cncc(C#Cc4cnc(N)c5cccnc45)c3)cc2C(F)(F)F)CC1`, 30.2% (inactive); for `C/C(=C(/c1ccc(O)cc1)c1ccc(OCCN2CCCC2)cc1)c1ccccc1`, 66.3% (inactive). For `c1ccc2sc(SCCCn3ccnc3)nc2c1` the value was 94.1% (inactive); for `CCc1ccc(C(c2ccc(CC)cc2)C(Cl)(Cl)CCl)cc1`, 90.1% (inactive); for `Cc1ccc(C2CC3c4ccccc4C2C2CCCCN32)cc1` (configuration not stated), 93.1% (inactive). Turning to `CCOC(=O)C(=Cc1ccccc1F)C(=O)OCC`, the growth is 110% (inactive). Take `CCN(CC)CCCNc1cc(OC)cc2nc3cc(Cl)ccc3nc12`: the growth was 27.5% (inactive). Under `O=C(/C=C/c1cc2ccccc2[nH]c1=O)/C=C/c1cc2ccccc2[nH]c1=O` stands -88.9% (active); under `Cc1cc(-c2nc3ccccc3s2)ccc1NC(=O)COc1ccc(Cl)cc1`, 91.8% (inactive); under `COc1cc(OC)c(/C=C/S(=O)(=O)Cc2cnc(OC)c(N)c2)c(OC)c1`, 17.5% (inactive). Take `COc1ccc(/C=C2\N=C3Sc4cc(Cl)ccc4C(=O)N3C2=O)cc1`: the growth is 118% (inactive). Under `O=C([C@@H](COCc1ccccc1)N1C(=O)[C@@H](N2C(=O)OC[C@@H]2c2ccccc2)[C@H]1/C=C/c1ccccc1)N1CCC(CCN2CCCCC2)CC1` stands 84% (inactive).
